{
  "source": "the supplement of paper PMC12636033",
  "note": "± gives the standard deviation of the averaged measurements. Whole data set: some 33,000 sequences, median “E-score (rank enrichment, -0.5 to 0.5)” near -0.0028, cut for the highest 2% near 0.23. The entries come from a sample that favours the highest values as a whole.",
  "data": [
    {"test_system": "2Sb-muMax20 (muMax20 with two 1,3-bis(methyl)benzene Cys staples, A13C/A17C and Q88C/A92C, C-terminal Lys)", "assay": "PBM 8-mer E-score (E-score (rank enrichment, -0.5 to 0.5)); higher = stronger preferential binding", "experimental": "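Protein binding microarray (universal PBM chip covering all 10-mers in fixed probe flanks) with chemically synthesized human Max(13-93) bHLH-LZ analogs (not full-length Max) bearing noncanonical residues (hArg, Tha, Aib, Nle at 65) and aromatic Cys staples. Read-out per 8-mer (and its reverse complement): E-score (rank-based enrichment, -0.5 to 0.5) and Z-score of median probe intensity.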", "values": [
      {"sequence": "ATTTGAGA", "PBM 8-mer E-score": "0.152 ± 0.034"},
      {"sequence": "ACTAAGGC", "PBM 8-mer E-score": "0.00844 ± 0.07"},
      {"sequence": "AAATAACG", "PBM 8-mer E-score": "0.273 ± 0.017"},
      {"sequence": "ATACTTTA", "PBM 8-mer E-score": "0.254 ± 0.079"},
      {"sequence": "GAAAACAA", "PBM 8-mer E-score": "0.244 ± 0.069"},
      {"sequence": "AAGGCTAC", "PBM 8-mer E-score": "-0.168 ± 0.021"},
      {"sequence": "ATAGGGCG", "PBM 8-mer E-score": "0.138 ± 0.0092"},
      {"sequence": "CTCCCCAA", "PBM 8-mer E-score": "0.309 ± 0.072"},
      {"sequence": "AAAAATTA", "PBM 8-mer E-score": "0.0513 ± 0.022"},
      {"sequence": "CTTTATCC", "PBM 8-mer E-score": "0.0138 ± 0.00086"},
      {"sequence": "CCCTTGAG", "PBM 8-mer E-score": "0.00432 ± 0.0094"},
      {"sequence": "CTAAGTGA", "PBM 8-mer E-score": "-0.204 ± 0.046"},
      {"sequence": "CGAAAACC", "PBM 8-mer E-score": "-0.0224 ± 0.019"},
      {"sequence": "AACAACAA", "PBM 8-mer E-score": "0.194 ± 0.033"},
      {"sequence": "AGTATACA", "PBM 8-mer E-score": "0.135 ± 0.025"},
      {"sequence": "GTCGTTAA", "PBM 8-mer E-score": "-0.133 ± 0.028"},
      {"sequence": "CGGTCACG", "PBM 8-mer E-score": "-0.188 ± 0.076"},
      {"sequence": "AATCCCCT", "PBM 8-mer E-score": "0.2795 ± 0.0021"},
      {"sequence": "ATTCGTCG", "PBM 8-mer E-score": "-0.057 ± 0.028"},
      {"sequence": "GTATAATA", "PBM 8-mer E-score": "0.226 ± 0.012"},
      {"sequence": "GGCCCATA", "PBM 8-mer E-score": "-0.0795 ± 0.036"},
      {"sequence": "CAACCTGA", "PBM 8-mer E-score": "-0.0727 ± 0.068"},
      {"sequence": "ATCATGAA", "PBM 8-mer E-score": "0.1293 ± 0.00082"},
      {"sequence": "AAAGTTTA", "PBM 8-mer E-score": "0.249 ± 0.022"},
      {"sequence": "ACGAAGGC", "PBM 8-mer E-score": "-0.148 ± 0.011"},
      {"sequence": "CTTCTTGC", "PBM 8-mer E-score": "-0.076 ± 0.029"},
      {"sequence": "TACGTGAA", "PBM 8-mer E-score": "0.0248 ± 0.06"},
      {"sequence": "AAACATAT", "PBM 8-mer E-score": "0.247 ± 0.042"},
      {"sequence": "CTAAGGGC", "PBM 8-mer E-score": "-0.156 ± 0.055"},
      {"sequence": "CAATATGA", "PBM 8-mer E-score": "0.159 ± 0.05"},
      {"sequence": "AGCCTGCC", "PBM 8-mer E-score": "-0.0253 ± 0.013"},
      {"sequence": "ACGAAGAA", "PBM 8-mer E-score": "0.2404 ± 0.0017"},
      {"sequence": "ATGGCCAC", "PBM 8-mer E-score": "-0.0293 ± 0.011"},
      {"sequence": "GGGATCCC", "PBM 8-mer E-score": "-0.2 ± 0.043"},
      {"sequence": "ACGGAGCA", "PBM 8-mer E-score": "0.0531 ± 0.012"},
      {"sequence": "TCTCCCCA", "PBM 8-mer E-score": "0.164 ± 0.047"},
      {"sequence": "AAAAATAA", "PBM 8-mer E-score": "0.0834 ± 0.061"},
      {"sequence": "GCGTAAAC", "PBM 8-mer E-score": "0.0507 ± 0.016"},
      {"sequence": "AAAAGTAA", "PBM 8-mer E-score": "0.0725 ± 0.087"},
      {"sequence": "AACACGTC", "PBM 8-mer E-score": "0.0373 ± 0.11"},
      {"sequence": "AAAATTTC", "PBM 8-mer E-score": "0.0563 ± 0.036"},
      {"sequence": "ACGGTCAG", "PBM 8-mer E-score": "-0.313 ± 0.0032"},
      {"sequence": "GACCCCTC", "PBM 8-mer E-score": "0.0964 ± 0.036"},
      {"sequence": "ACCCAAAT", "PBM 8-mer E-score": "0.277 ± 0.028"},
      {"sequence": "ATCACGCG", "PBM 8-mer E-score": "0.239 ± 0.026"},
      {"sequence": "ACTCCCCG", "PBM 8-mer E-score": "0.168 ± 0.015"},
      {"sequence": "ATAATGGG", "PBM 8-mer E-score": "0.238 ± 0.034"},
      {"sequence": "ATAATGGA", "PBM 8-mer E-score": "0.185 ± 0.0033"},
      {"sequence": "CAGTATAC", "PBM 8-mer E-score": "0.0863 ± 0.1"},
      {"sequence": "ATGCATAA", "PBM 8-mer E-score": "0.213 ± 0.023"},
      {"sequence": "CCCCCACA", "PBM 8-mer E-score": "-0.26 ± 0.052"},
      {"sequence": "CTATGAAA", "PBM 8-mer E-score": "0.122 ± 0.039"},
      {"sequence": "ACATGTGA", "PBM 8-mer E-score": "0.308 ± 0.033"},
      {"sequence": "ATCACCCG", "PBM 8-mer E-score": "-0.202 ± 0.044"},
      {"sequence": "ACATAATA", "PBM 8-mer E-score": "0.302 ± 0.0096"},
      {"sequence": "AGTGGGTA", "PBM 8-mer E-score": "0.121 ± 0.042"},
      {"sequence": "TGATTGCA", "PBM 8-mer E-score": "0.2879 ± 0.0004"},
      {"sequence": "AGTTAATA", "PBM 8-mer E-score": "0.184 ± 0.015"},
      {"sequence": "GTAGACAC", "PBM 8-mer E-score": "0.0487 ± 0.053"},
      {"sequence": "AACAATAA", "PBM 8-mer E-score": "0.133 ± 0.017"},
      {"sequence": "CCTCCCCA", "PBM 8-mer E-score": "0.346 ± 0.046"},
      {"sequence": "CTAAAGCA", "PBM 8-mer E-score": "0.097 ± 0.0042"},
      {"sequence": "AACCCCAG", "PBM 8-mer E-score": "0.0383 ± 0.14"},
      {"sequence": "AGCGTCAA", "PBM 8-mer E-score": "-0.0167 ± 0.026"},
      {"sequence": "ACACCTAT", "PBM 8-mer E-score": "0.0344 ± 0.0022"},
      {"sequence": "CCGGCCCC", "PBM 8-mer E-score": "-0.0874 ± 0.098"},
      {"sequence": "TACATACA", "PBM 8-mer E-score": "0.235 ± 0.031"},
      {"sequence": "ACGTAGGC", "PBM 8-mer E-score": "-0.161 ± 0.069"},
      {"sequence": "AACCCCAA", "PBM 8-mer E-score": "0.331 ± 0.019"},
      {"sequence": "GCGGGAAA", "PBM 8-mer E-score": "0.0716 ± 0.025"},
      {"sequence": "AGACGTGA", "PBM 8-mer E-score": "0.0177 ± 0.032"},
      {"sequence": "ACATAACA", "PBM 8-mer E-score": "0.107 ± 0.034"},
      {"sequence": "CCTCAGCC", "PBM 8-mer E-score": "-0.0948 ± 0.096"},
      {"sequence": "AATATGTG", "PBM 8-mer E-score": "0.139 ± 0.033"},
      {"sequence": "AACGTGGT", "PBM 8-mer E-score": "0.224 ± 0.05"},
      {"sequence": "ACCCTCCT", "PBM 8-mer E-score": "-0.0718 ± 0.019"},
      {"sequence": "AATTGCTA", "PBM 8-mer E-score": "0.268 ± 0.048"},
      {"sequence": "ATAATTAC", "PBM 8-mer E-score": "0.276 ± 0.0099"},
      {"sequence": "AACCCATG", "PBM 8-mer E-score": "0.106 ± 0.067"},
      {"sequence": "CCCCCATA", "PBM 8-mer E-score": "0.0403 ± 0.02"},
      {"sequence": "GGGCTTAA", "PBM 8-mer E-score": "0.0764 ± 0.033"},
      {"sequence": "TTATTAAA", "PBM 8-mer E-score": "0.0933 ± 0.013"},
      {"sequence": "GACGTGAA", "PBM 8-mer E-score": "-0.272 ± 0.011"},
      {"sequence": "ATGGGGCA", "PBM 8-mer E-score": "0.247 ± 0.015"},
      {"sequence": "CGAATGCG", "PBM 8-mer E-score": "-0.0308 ± 0.079"},
      {"sequence": "AGAAATTC", "PBM 8-mer E-score": "0.0899 ± 0.038"},
      {"sequence": "ACGAGCAA", "PBM 8-mer E-score": "0.00429 ± 0.043"},
      {"sequence": "TAAATTCA", "PBM 8-mer E-score": "0.111 ± 0.075"}
    ]}
  ]
}
